From PubChem BioAssay
Shown are actives, neighbours in structure and some others; about 3.6% of the full set was active somewhere.
FUS suppressor = suppressors of FUS proteinopathy in yeast. S. cerevisiae FUS-expressing, growth rescue, OD600, 24 h. actives 0.24% (n = 390,000). Potency, µM (top dose mostly 76.6 µM), most hits filed as activators;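 further: plate controls were DMSO vehicle for no effect and reference control for full effect; nearly all actives have a fitted effect of over 55% in size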
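Restored growth of FUS-toxic S. cerevisiae, read as 600 nm absorbance after 24 h at 30C in galactose medium (starting OD 0.005). Controls CP55940 and DMSO.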
ClpP mod = qHTS Assay for Activators of ClpP. ATP-dependent Clp protease proteolytic subunit (Bacillus subtilis (strain 168)), P80244. purified B. subtilis ClpP, FRET peptide cleavage, 20 min. Potency, µM (top dose mostly 57.5 µM), without a hit: at the highest dose activity change, negative = active. actives 1.9% (n = 340,000); active means well fitted falling curve with a large enough effect; inconclusive means small, poorly fitted or top-dose-only effect; inactive means no such curve, though single readings can be large or run the other way; further: the source files actives as falling curves though it sought activators and does not explain the sign; nearly all actives have a fitted effect of over 65% in size
Target sequence (P80244 whole entry, looked up): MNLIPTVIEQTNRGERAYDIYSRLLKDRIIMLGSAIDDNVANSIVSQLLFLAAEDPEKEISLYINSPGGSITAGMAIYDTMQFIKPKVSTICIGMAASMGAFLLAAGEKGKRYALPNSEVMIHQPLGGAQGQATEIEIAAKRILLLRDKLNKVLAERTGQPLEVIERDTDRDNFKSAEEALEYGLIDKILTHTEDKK
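Buffer: 100 mM Tris/HCl pH8, 100 mM KCl, 0.05% low protease BSA, 2.5% glycerol, 0.01% Tween-20. ClpP 10 microg/mL final; 20 min RT; delta FRET normalized to ADEP and DMSO controls.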
Abeta rescue = A-beta toxicity reversal in yeast; Potency, µM (titrated, usually from 46.1 µM), most hits filed as activators; actives 0.063% (n = 410,000); AID 1347071; yeast expressing A-beta42, growth rescue, OD600, 48 h; response scale: 0% DMSO, 100% iron-clioquinol control; further: nearly all actives have a fitted effect of over 55% in size
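Yeast A-beta toxicity model in growth medium with pinned compounds, 48 h at 30 C; growth read as absorbance at 600 nm. Normalized to FeCl3/clioquinol equimolar mix (positive) and DMSO (negative).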
aSyn yeast inh = inhibitors of alpha-synuclein toxicity in yeast | Yeast expressing alpha-synuclein, growth rescue, BacTiter-Glo, 24 h | AID 652106 | actives 0.14% (n = 370,000) | Potency, µM (doses to about 46.1 µM), without a hit: at the top dose growth rescue (activation), most hits filed as activators; further: % of control where 0% means no effect; nearly all actives have a fitted effect of over 65% in size
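Readout is rescue of growth in alpha-synuclein-expressing yeast, so inhibitors of toxicity appear as activators. Growth after 24 hr at 30 deg C in galactose medium is quantified by luminescence.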
Mm-Cpn inhibitor = inhibitors of Methanococcus maripaludis chaperonin TRiC (MmCpn); actives 0.031% (n = 330,000); purified Mm-Cpn ATPase, ADP Transcreener TR-FRET; Potency, µM (highest dose often 76.9 µM), for inactives: at the highest dose activity, negative = inhibition, actives largely listed as inhibitors; AID 504842; further: on the % scale 0 is the no-effect control and ±100 the full control effect; nearly all actives have a fitted effect of over 80% in size
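Purified archaeal chaperonin (25 nM final) was preincubated with compound for 10 min at 37°C, then ATP (10 uM final) was added for 30 min at 37°C in Tris pH 7.4/KCl/MgCl2/DTT buffer. ADP was quantified by HTRF Transcreener TR-FRET.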
TDP-43 yeast inh = rescues yeast growth from TDP-43 toxicity. AID 652104. Potency, µM (titrated, usually from 46.1 µM), for inactives: at the top dose growth rescue (activation), usual class: activators. TDP-43 expressing yeast growth rescue, BacTiter-Glo, 24 h. actives 1.8% (n = 410,000); further: % of control where 0% means no effect; nearly all actives have a fitted effect of over 50% in size
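Galactose-induced TDP-43 yeast, OD600=0.02, compound pinned; 24 hr, 30 deg C; BacTiter-Glo luminescence for growth. Inhibitors of TDP-43 toxicity read as activators.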
* = called active by the depositor; i = inactive; ? = inconclusive; / = no result shown. Unless noted, the call rests on the fitted dose curve; in most records, active means well fitted curve in the direction sought with a large enough effect; inconclusive means small, poorly fitted or top-dose-only effect, or another doubt; inactive means no such curve, though single readings can be large; an effect the other way counts as inactive or inconclusive. Potency means the concentration at half of the fitted maximal effect.

SMILES	FUS suppressor	ClpP mod	Abeta rescue	aSyn yeast inh	Mm-Cpn inhibitor	TDP-43 yeast inh
O=C(Cc1ccccc1Cl)NO	/	-1%	/	3%	/	/
Cc1cccc(N2CCN(C3=NC(=O)C(=C4CCCCC4)S3)CC2)c1	i	2%	i	/	2%	7.1µM*
Cc1ccc(F)cc1C(=O)N1CCCC(c2cc(C(=O)NCc3ccccc3)no2)C1 (centres undefined)	i	1%	i	-2%	/	0%
CCCCC(=O)NC(=S)Nc1cc([N+](=O)[O-])ccc1OC	i	-2%	i	-15%	-1%	7.1µM*
Cc1cccc(/C=C/c2onc(C)c2[N+](=O)[O-])n1	i	/	i	?	/	13µM*
Nc1[nH]c(=O)nc2nnsc12	/	-4%	/	-1%	/	/
Cc1ccc2[nH]cc(C(c3ccccc3)c3cccs3)c2c1 (centres undefined)	i	-5%	i	/	/	8.9µM*
CCNC(=O)O/N=C1\CCCCC1c1ccc([N+](=O)[O-])cc1[N+](=O)[O-] (centres undefined)	i	0%	i	-5%	2%	14µM*
CCCCc1nn2c(=O)cc(COC(=O)c3ccccc3NC(=O)C3CCCCC3)nc2s1	i	-26%	i	/	/	19%
Cc1ccc(C)c(NC(=O)C(=O)NCC(c2cccnc2)N2CCN(c3ccc(F)cc3)CC2)c1 (centres undefined)	i	-3%	i	/	/	16%
Cc1ccc(-n2ncc3c(NCCc4ccccc4)ncnc32)cc1	i	4%	i	/	/	?
N#C/C(=C\c1c(Oc2ccc(Br)cc2)nc2ccccn2c1=O)c1nc2ccccc2s1	?	?	i	/	/	2%
CCOc1ccc(N2CC(c3nc4ccccc4n3Cc3ccccc3F)CC2=O)cc1 (centres undefined)	i	-2%	i	/	/	1%
O=C(Oc1ccc2ccc(O)cc2c1)c1ccccc1Cl	i	-2%	i	-12%	1%	14µM*
CC1=Nc2cc(C(=O)O)ccc2Sc2c(C)ccc(C)c21	i	?	i	7%	-2%	25µM*
O=C(Nc1nc2cc3c(cc2s1)OCCO3)C1CCCCC1	i	-2%	i	-27%	0%	25µM*
Cc1ccccc1/C=C\c1nc2ccccc2c(=O)n1Cc1ccccc1	i	-17%	i	-7%	1%	7%
Cc1cc(SCC(=O)NC(=O)NCc2ccco2)nc2c(C)cccc12	?	2%	i	11µM*	-15%	-9%
Cn1cnc2c1c(=O)n(Cc1cccc(Br)c1)c(=O)n2C	i	-5%	i	?	0%	?
O=C(COc1ccccc1)NNC(=S)NC(=O)c1ccc(Cl)cc1Cl	i	-1%	?	?	-6%	3.5µM*
Cc1cc(C)cc(-n2ccnc2SCC(=O)O)c1	i	28µM*	i	-3%	-4%	-1%
CC(=O)NC(c1cccc(F)c1)c1nc(-c2cccc(C(=O)O)c2)cs1 (centres undefined)	i	-1%	i	2%	/	?
Cc1csc(N/N=C/c2c(F)cccc2Cl)n1	i	-1%	i	-18%	0%	28µM*
Cc1ccc(C)c(-n2ccnc2SCC(=O)O)c1	i	1%	i	3%	2%	3%
CC(C)C1OC2c3cccc4cccc(c34)C2N1c1ccccc1 (centres undefined)	i	5%	i	0%	-2%	13µM*
O=C(CSCc1ccccc1)N=Nc1c(O)[nH]c2ccccc12	/	-2%	i	0%	1%	-1%
